# The campaign covered roughly 420,000 compounds. About 64,000 (15%) were called active. Another 27% or so got no clear call; they are omitted. Only a sample is shown. Values without a mark were called inactive. The call rests on the fitted dose curve; in most records, active means well fitted inhibition curve with a large enough effect; inconclusive means small, poorly fitted or top-dose-only effect; inactive means flat fitted curve, though single readings scatter.
# Test: qHTS for Inhibitors of human tyrosyl-DNA phosphodiesterase 1 (TDP1): qHTS in cells in absence of CPT; further: nearly all actives have a fitted effect of over 55% in size
# Settings: DT40 Tdp1-/- hTDP1 cells, no CPT, ATP luminescence, 48 h; activity change, negative = growth inhibition: at 46.2 µM (top of the series)
# How it was run: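 Readout: luminescence from CellTiter-Glo after 30 min in the dark at RT. Cells: DT40 Tdp1-/- with stable hTDP1, 400/well. Exposure: compounds alone, ≥48 hr, 37 °C.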
# On the % scale 0 is the no-effect control and ±100 the full control effect; potency means the concentration at half of the fitted maximal effect.
Structure (SMILES),"activity change, negative = growth inhibition [%]",Potency
CCc1ccc(S(=O)(=O)c2nnn3c2nc(NCc2ccccc2OC)c2cc(Cl)ccc23)cc1,-12.5,
N#Cc1cccc(Nc2c3c(nc4ccccc24)CCCC3)c1,,25.9 µM (active)
Cc1cc(O)c(C2(O)C(=O)Nc3ccccc32)cc1C (stereo not drawn),-2.69,
O=C(Nc1ccccc1)Nc1nc2ccccc2s1,-2.58,
CC(CCc1ccccc1)NC(=O)COC(=O)c1ccc(F)cc1 (stereo not drawn),-0.972,
O=C(C(=O)N1CCOc2ccc(CN3CCN(Cc4ccccn4)CC3)cc2C1)c1ccccc1,-22.4,
C[C@H]1COC(=O)[C@H](CC(=O)OC(C)(C)C)C/C=C\C[C@@H](CC(=O)N[C@H](CO)Cc2ccccc2)C(=O)N1,,14.6 µM (active)
CN(CC(=O)NC1CCCCC1)S(=O)(=O)c1ccc(Br)s1,-32.5,
COc1cc2ccccc2cc1C(=O)Nc1ccc(S(=O)(=O)Nc2cc(C)on2)cc1,-5,
CCOC(=O)C1(Cc2ccc(O)cc2)NC(c2ccccc2F)C2C(=O)N(C)C(=O)C21 (stereo not drawn),,20.6 µM (active)
S=c1[nH]nc(-c2ccncc2)n1/N=C/c1ccccc1Cl,-7.12,
CC1(C(=O)Nc2ccc3c(c2)OCCO3)CN(S(C)(=O)=O)CC(=O)N1Cc1cccc(F)c1 (stereo not drawn),-7.77,
O=C(CSc1nnc(-c2ccoc2)o1)N1CCOCC1,-1.48,
S=C(NCCc1ccccc1)NCC1CCCO1 (stereo not drawn),,23.1 µM (active)
C=CCOC(=O)N1CCC2CC1c1cc(-c3ccc(OC)cc3)ccc12 (stereo not drawn),,16.4 µM (active)
O=C(CNC(=O)c1ccco1)NNC(=O)c1ccc(Br)cc1,17.5,
CCCCN(C(=O)C(CCSC)N1C(=O)c2ccccc2C1=O)c1c(N)n(CCC)c(=O)[nH]c1=O (stereo not drawn),19,
COc1cc2ccccc2cc1C(=O)N1CCOCC1,3.89,
CCOC(=O)c1sc(NC(=O)CSc2n[nH]c(CC)n2)nc1C,-26.7,
Cc1cc(NC(=O)CCC(=O)N(CC(=O)NCC2CCCO2)c2ccccc2)no1 (stereo not drawn),9.22,
COc1ccccc1CSc1nc2ccccc2[nH]1,-18.3,
COC(=O)c1cc(NC(=O)CN2CCC(C(N)=O)(N3CCCCC3)CC2)cc(C(=O)OC)c1,-10.4,
Cc1cc2c(cc1S(=O)(=O)CCC(=O)NCc1ccccc1)OCC(=O)N2,-12.9,
O=S(=O)(c1ccc(Sc2nnc3ccccn23)nc1)N1CCOCC1,-11.4,
NC(=O)c1ccsc1NC(=O)COC(=O)Cc1n[nH]c(=O)c2ccccc12,-18,
O=S(=O)(NCC1CCCO1)c1ccc2ccccc2c1 (stereo not drawn),-14.2,

Structure (SMILES),"activity change, negative = growth inhibition [%]",Potency
Cc1cccc(S(=O)(=O)c2cn(Cc3ccccc3)c3cc(N4CCOCC4)c(F)cc3c2=O)c1,,20.6 µM (active)
Cc1nc(COc2cccc(Cl)c2)sc1C(=O)/C=C/N(C)C,-10.1,
CCC1(C(=O)c2ccccc2)C(c2cccc([N+](=O)[O-])c2)C1(C(=O)OC)C(=O)OC (stereo not drawn),,13 µM (active)
COCc1[nH][nH]c(=O)c1C=Nc1ccc(F)cc1F,0.924,
CC(Sc1nnc(Cc2ccc([N+](=O)[O-])cc2)o1)C(N)=O (stereo not drawn),-1.37,
CCOc1ccc(C2C(C(=O)NC)=C(C)Nc3nc4ccccc4n32)cc1OC (stereo not drawn),0.6,
CC1C(=O)N(Cc2cn(Cc3ccco3)nn2)CCS(=O)(=O)N1Cc1ccc(-c2cccc(CO)c2)cc1 (stereo not drawn),,9.2 µM (active)
COc1cc(SC)ccc1C(=O)Nc1nc(C)cs1,,11.6 µM (active)
CN(c1ccccc1)S(=O)(=O)c1cccc(C(=O)NNC(=O)c2ccncc2)c1,-24.1,
CCNC(=S)N(CCN(CC)CC)Cc1cc2cc3c(cc2[nH]c1=O)OCCO3,-29.6,
Cc1ccc2c(c1)N(CC(=O)N1CCOCC1)C(=O)CO2,5.74,
Cc1cccc(Cc2c(C)nc3nc(SCc4ccccc4Cl)nn3c2C)c1,,20.6 µM (active)
CCN(CC)C(=O)CSc1nc2ccccc2n1CC(=O)N1CCN(c2ccccc2OC)CC1,-28,
CCCCn1c(N)c(N(CCC(C)C)C(=O)c2ccc([N+](=O)[O-])o2)c(=O)[nH]c1=O,-25.2,
Cn1cc(-c2nc3cncnc3n(-c3ccccc3)c2=O)c2ccccc21,-24.1,
CC(C(=O)N1CCOCC1)N1c2cccc3cccc(c23)S1(=O)=O (stereo not drawn),-9.94,
CC(C)N(C(=O)COC(=O)c1ccccc1C(=O)N1CCN(c2ccc(F)cc2)CC1)C(C)C,-23.6,
CN(CC(=O)Nc1cccc(F)c1)C(=O)CC1CCCC1,-0.65,
COc1ccc(CC2(CO)CCN(Cc3cnn(C)c3)CC2)cc1,-2.37,
CCOC(=O)c1cc2c(=O)n3ccccc3nc2n(CCCOC)c1=NC(=O)C(C)Oc1ccccc1 (stereo not drawn),-24.7,
Cc1cc(C)n2nc(C(=O)N3CCN(Cc4ccc5c(c4)OCO5)CC3)nc2n1,-14.8,
COc1cc(C(O)c2nc3ccccc3n2C)cc(OC)c1OC (stereo not drawn),,18.4 µM (active)
C=CCn1c(Cn2nnc3ccccc32)nnc1SCC(=O)N/N=C/c1cc(Br)cc(OC)c1O,-12.7,
Cc1ccc(Cl)cc1-c1ccc(/C=N/n2cnnc2)o1,-2.4,
Cc1ccc(S(=O)(=O)N2CC[C@H]3[C@@H](C2)C(=O)C[C@@H](c2ccccc2)N3S(=O)(=O)c2ccc(C)cc2)cc1,-10.3,
COc1cccc2c(=O)n(CC(=O)N3CCCCCC3)ccc12,-8.15,

Structure (SMILES),"activity change, negative = growth inhibition [%]",Potency
COCCNc1nc2nonc2nc1N(C)Cc1ccc(C)cc1,-6.6,
CN(CCO)c1ccc(/C=N/Nc2nncc3ccccc23)cc1,,14.6 µM (active)
O=C(CN1CCCC1)N1CCN(c2ccccc2)CC1,4.2,
COc1ccc(S(=O)(=O)N2CCN(C(=S)NCC3CCCO3)CC2)cc1OC (stereo not drawn),1.23,
O=C(c1cccc(-n2cccc2)c1)N1CCN(S(=O)(=O)c2ccc(F)cc2)CC1,4.26,
Cc1nnc(NC2=NCCCCC2)o1,4.11,
COc1ccccc1NC(=O)CN1C(=O)c2ccccc2Sc2ccc(C(=O)N3CCCC3)cc21,-29.9,
CCOC(=O)c1cn(CC)c2cc(F)c(F)cc2c1=O,-3.3,
Cc1cccc(C(=O)O)c1[N+](=O)[O-],2.96,
Cc1cccc(C(=O)OCC(=O)Nc2sccc2C(N)=O)c1C,-9.13,
Nc1ncnc2c1ncn2[C@@H]1O[C@H](CNCc2cccn2-c2nccs2)[C@@H](O)[C@H]1O,-22.8,
COc1ccc(Cl)cc1N(CC(=O)N/N=C/c1ccc(OCC(N)=O)cc1)S(C)(=O)=O,-9.15,
Nc1cccnc1Sc1ccccc1,-8.79,
CCC1CCCCN1C(=O)CSc1nc2c(c(=O)n(C)c(=O)n2C)n1C (stereo not drawn),-29.5,
CCCS(=O)(=O)N1CCCC(C(=O)N2CCN(c3ccccc3)CC2)C1 (stereo not drawn),-5.33,
O=C(NC1=NCCS1)c1ccc(Cl)s1,3.11,
COC(=O)c1ccc(/C=N/NC(=O)C(=O)N2CCCCCC2)cc1,-15.6,
COCCCNC(=O)CSc1nc2ccc(N3CCOCC3)cc2c(=O)n1CCc1ccccc1,-18.2,
CCN(CC)S(=O)(=O)c1ccc(N(C)Cc2cccc(OC)c2OC)nc1,,18.4 µM (active)
CCC(=O)c1ccc(OCC(=O)OCC(=O)N2CCc3ccccc3C2)cc1,-16.3,
COc1ccc(-n2c(=O)c3ccccc3n(Cc3ccccc3Cl)c2=O)cc1,-9.58,
COc1cc(/C=N/n2c(C)n[nH]c2=S)ccc1OCc1ccccc1,-8.69,
CC1COc2ccccc2N1C(=O)c1cccnc1Cl (stereo not drawn),-1.42,
COc1cc([N+](=O)[O-])ccc1NC(=O)CN1CCCC1,1.19,
CS(=O)(=O)N1CCN=C1SCc1ccc(F)cc1,-4.7,
COc1ccc(NC(=O)CCCC2CCCCC2)c(OC)c1,-16.4,

Structure (SMILES),"activity change, negative = growth inhibition [%]",Potency
CCN(CC)CCCC(C)n1c2nc(=O)[nH]c(=O)c-2nc2cc(Cl)ccc21 (stereo not drawn),,8.2 µM (active)
COc1cc(C(=O)Nc2ccc(OCc3cc(=O)n4ccc(C)cc4n3)cc2)cc(OC)c1OC,-9.6,
Cc1ccc(N(CC(=O)NC2CCCCC2)C(=O)CCCC(=O)Nc2ccccn2)c(C)c1,-18.2,
CCOC(=O)C1(Cc2cccc(OC)c2)CCCN(S(=O)(=O)c2cccnc2)C1 (stereo not drawn),-9.7,
Cc1ccc2c(c1)N(C(=O)CCC(=O)NCc1cccnc1)CCO2,-4.05,
Cc1ccc(NC(=O)C(=O)NCc2ccco2)c(C)c1,-25.9,
CCOC(=O)[C@H]1[C@H]2COc3cc(OC)ccc3[C@@H]2N2C(=O)N(c3ccc(Br)cc3)C(=O)[C@@]12C,,18.4 µM (active)
Cc1cccc(NC(=O)c2sc3nc4c(c(-c5ccco5)c3c2N)CCC4)c1,,25.9 µM (active)
Cc1ccc(C(=O)NNC(=O)C(C)Oc2ccc3ccccc3c2)o1 (stereo not drawn),-21.3,
COc1ccc(/C(C)=N\NC(=O)c2ccc(-c3ccccc3)cc2)c(F)c1,-7.22,
Cc1ccnc(SCC(=O)Nc2cccc(S(=O)(=O)N3CCOCC3)c2)n1,-27.1,
O=C(O)CSc1nccc2ccccc12,-14.4,
c1ccc(C2c3[nH]c4ccccc4c3CCN2Cc2cccn2-c2cccnc2)nc1 (stereo not drawn),,5.8 µM (active)
Cc1csc(NC(=O)c2ccc(C)s2)n1,,inactive
COCCn1c(=O)c(-c2ccccc2)nc2cnc(N3CCOCC3)nc21,-7.21,
CCN(CC)S(=O)(=O)c1ccc2[nH]c(=O)cc(C(=O)N(C)C3CCS(=O)(=O)C3)c2c1 (stereo not drawn),14.9,
CC(=O)c1ccc(NC(=O)C2CCN(S(=O)(=O)c3c(C)noc3/C=C/c3ccc(C)cc3)CC2)cc1,-14.2,
COc1ccc(C(C#N)Nc2ccc(C)cc2)cc1 (stereo not drawn),-13.7,
O=C(c1ccncc1)N1CCN(S(=O)(=O)c2cc(C(F)(F)F)cc(C(F)(F)F)c2)CC1,-29.7,
CC1(C)CC(=O)c2cc(OCC(=O)NCC3CCCO3)ccc2O1 (stereo not drawn),-13.3,
CCOC(=O)C(=CNNc1ccsc1C(=O)OC)C(=O)OCC,,10.3 µM (active)
COc1ccc(Nc2nc(N)nc(CSC(=S)N3CCC(C)CC3)n2)cc1,-11.9,
CC(=O)N1c2ccc(S(=O)(=O)N3CCC(C(=O)N4CCN(c5ccccc5)CC4)CC3)cc2CC1C (stereo not drawn),,20.6 µM (active)
CCOC(=O)c1oc2ccccc2c1NC(=O)c1cccs1,2.22,
Cc1ccc(SC(=O)COc2ccc(C)c(C)c2)cc1,-15.4,

# — PubChem BioAssay AID686978 (National Center for Advancing Translational Sciences (NCATS), 2013)
